In all, about 48,000 compounds went through this assay and about 13,000 (27%) showed an effect of 50% or more. The list shows a part of the results.
tested on: Wolbachia pipientis; assay: Anti-Wolbachia Cell-Based Screen; format: functional; set-up: scale not given: in the data most compounds retested in dose-response had high values; settings: 5 µM

SMILES | Percent Effect [%]
Cc1cccc(N2CCN(C(=O)Nc3cnn(CC(N)=O)c3)CC2)c1 | -8.219
CC(NC(N)=O)C(=O)N1CCCN(Cc2nccn2C(C)C)CC1 (stereo not given) | -6.463
COc1ccc(Cc2ncc3c(n2)CN(C(=O)CCO)C3)cc1 | -39.39
CN(Cc1cscn1)C1CCCN(c2cccnn2)C1 (stereo not given) | 95.91
O=C1CO[C@H]2CN(Cc3ccc(F)c(F)c3)C[C@H]2N1 | -16.97
CC(C)CC(C(=O)N1CCCSCC1)N1CCCCC1=O (stereo not given) | -10.63
CCS(=O)(=O)N1CC(=O)N(CCOc2ccccc2)CC(O)C1 (stereo not given) | 118.2
CC1CN(c2ncnc3c2cnn3C)CCN1c1nccs1 (stereo not given) | 136.1
Cc1nnc2n1CCN(CC(=O)NC(C)c1ccc3ccccc3c1)C2 (stereo not given) | -2.487
COc1ccc(-c2cn3c(n2)CO[C@@H](CNCc2nccn2C)C3)cc1 | 1.884
CNC(=O)NC(=O)CCN1CCOC(c2ccc(Br)cc2)C1 (stereo not given) | 0.8414
N#Cc1ccc(N2CCC3(CCC(=O)N3CCN3CCCC3)CC2)nc1.O=C(O)C(F)(F)F.O=C(O)C(F)(F)F | 111.3
Cc1csc(C(=O)N2CCCC(c3[nH]ncc3S(C)(=O)=O)C2)c1 (stereo not given) | 97.17
CCS(=O)(=O)c1ccccc1C(=O)NCC1Cc2ccccc2O1 (stereo not given) | -9.446
CC(=O)Nc1nc(C(=O)N2CCCC(c3cc(C)[nH]n3)C2)cs1 (stereo not given) | -0.9316
CC(C)N1CCn2c(nc3cc(C(N)=O)ccc32)C1 | 42.97
Cn1cc(CN(CC2(O)CCNC2)C2CCCCC2)cn1 (stereo not given) | 118.9
O=C(c1cn(-c2ccccc2Cl)nn1)N1CCSCC1 | 139.5
CC(=O)N1CC(=O)N(c2cnn(C)c2)CC12CCN(Cc1nccs1)C2 (stereo not given) | -3.662
Cc1ccnc(OCC(=O)N2CCC(C(N)=O)CC2)n1 | -0.2918
Cc1cc(N2CCC(n3cc(CN4CCC[C@@H]4CO)nn3)CC2)ccn1 | -20.23
CCN1Cc2cc(F)ccc2N(CC(O)C(F)(F)F)CCC1=O (stereo not given) | 105.6
CC(C)c1ccc(OCCC(=O)N(C)CC(=O)N(C)C)cc1 | -12.7
Cn1cc(C(=O)N2CC[C@@]3(O)CCN(C(=O)C4CCCC4)C[C@H]3C2)cn1 | 2.716

SMILES | Percent Effect [%]
Cc1nccn1Cc1cccc(CNC(=O)c2ccn(C)c(=O)c2)c1 | 4.832
COc1ccc(CCC(=O)Nc2cccnc2N2CCCC2)cc1Br | 3.443
CC1CN(CC(=O)N2CCCC2)CCN1c1ccc2nncn2n1 (stereo not given) | -2.378
O=C(CCNC(=O)C1=Cc2ccccc2OC1)NCc1ccncc1 | -4.464
Cc1nccn1[C@@H]1CC[C@@H](NC(=O)Cn2c(C)nc3ccccc32)[C@H]1O | 99.52
COc1ccc2[nH]nc(CN3CCC(C(C)N(C)C)CC3)c2c1 (stereo not given) | 2.332
CCN1CCOCC12CCN(C(=O)Cc1cccs1)CC2.O=C(O)C(F)(F)F | 0.8444
Cc1nc(C2CCCN2CC(=O)NCCc2ccsc2)no1 (stereo not given) | -6.143
O=C1NCCO[C@H]2CN(C(=O)CC3Cc4ccccc4C3)CC[C@@H]12 | -17.08
O=C1OCCN1Cc1cccc(C(F)(F)F)c1F | -20.92
CCN(CC)c1ccc(NS(=O)(=O)c2cnn(C)c2)cn1 | -7.679
CC(C)[C@@H]1CN(Cc2ccccc2C#N)C[C@H]1NC(=O)N(C)C | 4.058
Clc1ccccc1-c1nnc(CN2CCCC2Cn2cncn2)o1 (stereo not given) | 104.1
CCC1=N[C@@]2(CC[C@@H]3CN(CC(=O)N(C)C)C[C@@H]32)C(=O)N1CC1CC1.O=C(O)C(F)(F)F | -4.089
CCc1cn[nH]c1C1CCN(C(=O)c2cc(C(C)=O)c(C)[nH]c2=O)CC1 | 3.575
CN(C)C(=O)[C@@H]1CCO[C@@H]2CCN(CCOCc3ccccc3)C[C@H]21.O=C(O)C(F)(F)F | 110
CC(C)CN1C(=O)COC[C@@H]1[C@H](O)c1ccc(NC(=O)C2CC2)cc1 | -2.654
CNC(=O)[C@H]1C[C@@H]2CN(C(=O)c3ccsc3)C[C@@H]2N1S(C)(=O)=O | 104.8
CC(C)(C)C(O)CN1CCN(C(=O)c2cccc3ncccc23)CC1 (stereo not given) | 5.5
CCc1nn(C)c(Cl)c1CN1C[C@@H](NC(=O)N(C)C)[C@H](C(C)C)C1 | 3.461
CCn1ccnc1CN1CCCN(CC2CC2)C(C(C)C)C1 (stereo not given) | -2.193
O=C(NCCN1CCOCC1)NCc1ncc(-c2ccccc2)o1 | 4.39
Cc1nc(CNC(=O)N(Cc2ccccc2)CC(C)(C)O)oc1C | -21.53
CCc1ccsc1CNC(=O)CNC(=O)C(C)(C)C | -1.133

SMILES | Percent Effect [%]
COc1ccc(CNC(=O)NCc2nc(C)c(C)s2)cn1 | -2.055
O=C(CN1C(=O)CCNC1=O)N1CCOC(c2ccc(F)cc2)C1 (stereo not given) | 13.31
CN(C)c1ncc2c(n1)CCCC2NC(=O)c1ccsc1 (stereo not given) | -6.116
COc1cccc(NC(=O)c2nc3ccccc3n(C)c2=O)c1 | 124.2
Cc1cnn(-c2ccc(S(N)(=O)=O)cc2F)c1 | -6.422
N#Cc1cn[nH]c1NCc1cc(Br)ccc1O | 83.36
Cc1ccc(C(=O)O)cc1S(=O)(=O)Nc1nn(-c2ccccc2)cc1C | -18.22
CNc1cc(C2CCCN2Cc2ccccc2OCC(=O)O)ccn1 (stereo not given) | -5.445
NC(=O)CN(CC(=O)NCCc1c(F)cccc1F)C1CCCC1 | 11.15
CN1CCCN(S(=O)(=O)c2cn(C)cn2)c2cc(Cl)ccc21 | -2.244
CCn1nc(C)c(CN(CCOC)C(=O)c2ccccc2N(C)C)c1C | -7.863
OC(COCc1ccccc1)CSc1nnc(C2CC2)n1C1CC1 (stereo not given) | 6.526
CCc1nc(NS(=O)(=O)c2ccc(C)cc2Cl)no1 | -7.333
Cc1ccc2c(c1)CN(C(=O)c1cccnc1)C(CN(C)C)CO2.Cl (stereo not given) | 73.73
O=C(NCCc1nnc2n1CCCCC2)N1CCC2(CCCC2)CC1 | -8.228
CCC(C(=O)NCc1nc(C)cc(C(F)(F)F)n1)n1cccn1 (stereo not given) | 86.37
Cc1ccc(-c2cc(C(=O)NCCN3CCOCC3)n[nH]2)s1 | 2.618
CC(=O)c1cccc(OCCCC(=O)N(C)Cc2cnc(C)s2)c1 | -4.275
O=C(NCCNc1ccccn1)N1CCSCC1 | 1.97
Cc1nc2n(n1)CC(NCCc1cccs1)CC2 (stereo not given) | 7.216
CC(C)C1CN(C(=O)Nc2cnn(CC(F)F)c2)CCO1 (stereo not given) | 14.22
CC(Cn1cncn1)NC(=O)c1cn(Cc2ccccc2F)nn1 (stereo not given) | 8.945

Source: ChEMBL document CHEMBL3988442, “University of Dundee, Small-Polar-MMV Screening Library” (2021)
